Source: PubChem BioAssay (NCATS)
Where “and” joins values, the source holds several entries; their conditions need not be identical. Equal values may be shown once. Records with an inconclusive call do not appear. Calls of active or inactive are those of the source. Unless noted, calls follow the shape of the dose curve; as a rule, active = well fitted curve in the direction sought with a large enough effect; inconclusive = small, poorly fitted or top-dose-only effect, or another doubt; inactive = no such curve, though single readings can be large; an effect the other way counts as inactive or inconclusive. Numbered stars: 1 amine (or outer) side, 2 acyl side, 3 side chain; on linkers, the order of the positions; unused ones are H or OH. Bridge positions count the residues as written; N and C are the ends. Square brackets hold non-standard residues; d marks the D form. Peptide text beside a SMILES is read from it. I, II: the chains in the order shown. Actinocin(9to1) = Cc1c2oc3c(C)ccc(C(=O)[*:1])c3nc-2c(C(=O)[*:2])c(N)c1=O; NMeV = CN[C@H](C(=O)O)C(C)C; Sar = CNCC(=O)O

Key:
[1] = target: DNA repair nuclease/redox regulator APEX1 (Homo sapiens) (UniProt P27695); experiment: qHTS Validation Assay for Inhibitors of the Human Apurinic/apyrimidinic Endonuclease 1 (APE1) (AID 1705;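 also: TAMRA fluorescence gain over two minutes as APE1 cuts a quenched THF abasic duplex; % is scaled to controls: 0 for no effect and ±100 for the full control effect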)
Sequence of DNA repair nuclease/redox regulator APEX1 (Homo sapiens) (P27695 whole entry, looked up): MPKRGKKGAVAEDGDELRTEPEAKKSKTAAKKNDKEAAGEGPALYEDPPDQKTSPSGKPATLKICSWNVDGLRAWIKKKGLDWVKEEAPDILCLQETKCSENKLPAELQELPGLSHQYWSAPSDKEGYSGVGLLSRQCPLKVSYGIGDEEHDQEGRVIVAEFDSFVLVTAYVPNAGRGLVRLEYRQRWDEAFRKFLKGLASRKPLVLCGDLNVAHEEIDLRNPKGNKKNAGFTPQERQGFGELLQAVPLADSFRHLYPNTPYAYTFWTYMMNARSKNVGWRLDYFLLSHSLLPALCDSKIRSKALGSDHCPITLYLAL
How it was run: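 Activity read as rising fluorescence (598 nm emission, 525 nm excitation) from incision of a TAMRA/BHQ-2 duplex carrying a THF abasic site (50 nM). Compound and enzyme sat 15 min at RT before substrate start; signal change between first and third 60-s reads.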

[2] = Counterscreen for APE1 Inhibitors: Fluorescent Dye Displacement Validation Assay (AID 1707);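 also: plate controls were ThO with dsDNA and no compound for no effect and ThO without dsDNA for full effect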
How it was run: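 Loss of Thiazole Orange fluorescence marks promiscuous DNA binders. The dye (250 nM) is mixed with 50 nM abasic-site dsDNA in pH7.5 Tris buffer containing MgCl2, then compounds are added and emission is read once.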

[3] = target: Endonuclease 4 (Escherichia coli (strain K12)) (UniProt P0A6C1); experiment: Counterscreen for APE1 Inhibitors: qHTS Validation Assay for Inhibitors of Endonuclease IV (AID 1708); also: % is scaled to controls: 0 for no effect and ±100 for the full control effect
How it was run: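 Conditions: 2 nM enzyme, 50 nM TAMRA/BHQ-2 substrate, pH 7.5 Tris buffer with 2 mM MgCl2, RT. Compound preincubation 15 min; readout three fluorescence reads 60 s apart, third-minus-first.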

[4] = qHTS for differential inhibitors of proliferation of Plasmodium falciparum line 7G8 (AID 1815);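 also: parasite growth measured after three days of incubation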; also: potency is read from the fitted curve at half-maximal effect;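 as to activity change, negative = inhibition: plate controls were vehicle wells for no effect and reference inhibitor wells for full effect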
[5] = qHTS for differential inhibitors of proliferation of Plasmodium falciparum line GB4 (AID 1816); settings: Potency: Plasmodium falciparum GB4 proliferation inhibition;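 also: parasite growth measured after 72 h incubation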; also: potency is read from the fitted curve at half-maximal effect;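 as to activity change, negative = inhibition: 0% = vehicle DMSO and -100% = reference inhibitor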
[6] = qHTS for differential inhibitors of proliferation of Plasmodium falciparum line 3D7 (AID 1876); also: potency is read from the fitted curve at half-maximal effect
[7] = qHTS for differential inhibitors of proliferation of Plasmodium falciparum line D10 (AID 1877);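 also: parasites grown with compound for 72 h before DNA staining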; also: potency is read from the fitted curve at half-maximal effect;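 as to activity change, negative = inhibition: plate controls were vehicle wells for no effect and reference inhibitor wells for full effect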
[8] = qHTS for differential inhibitors of proliferation of Plasmodium falciparum line Dd2 (AID 1882); settings: Potency: Plasmodium falciparum Dd2 proliferation inhibition; also: nearly all actives have a fitted effect of over 65% in size; also: potency is read from the fitted curve at half-maximal effect;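 as to activity change, negative = inhibition: plate controls were DMSO vehicle for no effect and 0.29 µM artemisinin for full effect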
How it was run: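 SYBR Green DNA fluorescence (ex 485, em 535 nm) after overnight lysis quantifies parasite growth; compound exposure lasted 72 h at 37 C on infected red cells at 2.5% hematocrit, 0.3% parasitemia (final). Artemisinin 0.29 uM and vehicle wells define normalization.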

[9] = qHTS for differential inhibitors of proliferation of Plasmodium falciparum line W2 (AID 1883); settings: Potency: Plasmodium falciparum W2 proliferation inhibition;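 also: parasites grown with compound for 72 h before lysis and staining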; also: potency is read from the fitted curve at half-maximal effect;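 as to activity change, negative = inhibition: 0% = vehicle wells and -100% = control inhibitor wells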
[10] = Cell Viability - LYMP2-020 (AID 986);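 also: cells exposed to compound for 24 h at 37 °C; nearly all actives have a fitted effect of over 55% in size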; also: potency is read from the fitted curve at half-maximal effect
How it was run: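 Seed 2500 cells per well and incubate 5 hr at 37 C. Add compounds at a concentration series and incubate 24 hr at 37 C. Add CellTiter-Glo, wait 30 min at RT, read luminescence, and fit a Hill curve for AC50.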

[11] = Cell Viability - LYMP2-022 (AID 987); also: nearly all actives have a fitted effect of over 55% in size; also: potency is read from the fitted curve at half-maximal effect
How it was run: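 Cells were seeded at 2500 per well, rested 5 hr at 37 C, and treated with titrated compounds for 24 hr at 37 C. Cellular ATP was then quantified by luciferase luminescence, and AC50 values were derived from Hill-modelled concentration-response curves.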

[12] = Cell Viability - LYMP2-024 (AID 988); also: nearly all actives have a fitted effect of over 60% in size; also: potency is read from the fitted curve at half-maximal effect
How it was run: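 qHTS cytotoxicity, human lymphoblastoid line, complete medium; 24 h cpd treatment, 37 C; CellTiter-Glo ATP luminescence readout; tetraoctylammonium bromide positive control; AC50 via Hill fit.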

[13] = Cell Viability - LYMP2-026 (AID 989);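 also: cells exposed to compound for 24 h at 37 °C; nearly all actives have a fitted effect of over 50% in size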; also: potency is read from the fitted curve at half-maximal effect
How it was run: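 Cells are seeded at 2500 per well and held 5 hr at 37 C. Compounds are added in concentration series for 24 hr, then CellTiter-Glo reagent is applied and luminescence read.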

[14] = Cell Viability - LYMP1-002 - Assay at 24 hr (AID 993); also: potency is read from the fitted curve at half-maximal effect
How it was run: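 Acute toxicity is measured as concentration-dependent loss of cellular ATP in a human lymphoblastoid line (Coriell LYMP1-002) after 24 h treatment in complete medium. ATP is quantified by luciferase luminescence and AC50 derived by Hill modelling.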

[15] = qHTS Assay for Lipid Storage Modulators (AID 1519; calls by dose curve; as to activity change, negative = inhibition: % is scaled to controls: 0 for no effect and ±100 for the full control effect); settings: Drosophila S3 cells, BODIPY lipid droplet/cell ratio, laser cytometry, cells loaded with oleic acid
How it was run: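 Cells seeded at 5,000 per well were treated with compounds over a concentration series and loaded with oleic acid (400 uM, as added). Lipid droplet fluorescence (488 nm excitation, 500-530 nm channel) was read by laser-scanning cytometry and normalized to 20 uM Triacsin C.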

[16] = target: Alpha-galactosidase A (Homo sapiens) (UniProt P06280); experiment: Counterscreen for Glucocerebrosidase Inhibitors: qHTS Assay for Human alpha-Galactosidase at pH 4.5 (AID 992); also: 0% is about no effect
Sequence of Alpha-galactosidase A (Homo sapiens) (P06280 whole entry, looked up): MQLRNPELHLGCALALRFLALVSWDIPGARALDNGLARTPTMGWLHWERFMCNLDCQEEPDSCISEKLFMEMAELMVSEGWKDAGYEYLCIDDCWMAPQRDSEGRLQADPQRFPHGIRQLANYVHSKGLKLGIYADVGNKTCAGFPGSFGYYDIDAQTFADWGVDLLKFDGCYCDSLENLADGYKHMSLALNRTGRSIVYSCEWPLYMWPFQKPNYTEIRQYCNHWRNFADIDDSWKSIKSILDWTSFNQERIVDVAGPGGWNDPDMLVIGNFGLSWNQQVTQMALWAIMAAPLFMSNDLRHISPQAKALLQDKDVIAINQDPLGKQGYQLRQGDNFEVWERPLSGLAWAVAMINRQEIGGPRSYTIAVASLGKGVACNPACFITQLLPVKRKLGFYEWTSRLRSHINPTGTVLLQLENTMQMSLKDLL
How it was run: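 Each compound is preincubated briefly with 2 nM enzyme before substrate addition (80 uM); plates then sit 20 min at ambient temperature, are quenched with 1M NaOH/1M glycine, and read fluorometrically.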

[17] = target: alpha-glucosidase (Oryza sativa, rice) (UniProt Q653V4); experiment: Counterscreen for Glucocerebrosidase Inhibitors: qHTS Assay for Rice alpha-Glucosidase at pH 5.0 (AID 997);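 also: 0% = full activity with enzyme and -100% = basal without enzyme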
How it was run: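 Endpoint fluorogenic assay at pH 5.0: compounds (0.7 nM to 77 uM) titrated against 4 nM rice enzyme and 400 uM 4-MU-alpha-glucoside for 20 min at room temperature; NaOH/glycine stop, read ex 365/em 440 nm, Hill-fitted AC50.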

[18] = qHTS for differential inhibitors of proliferation of Plasmodium falciparum line HB3 (AID 1886); settings: Potency: Plasmodium falciparum HB3 proliferation inhibition;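 also: parasites grown with compound for 72 h before SYBR Green readout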; also: potency is read from the fitted curve at half-maximal effect;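 as to activity change, negative = inhibition: plate controls were vehicle for no effect and reference inhibitor for full effect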
[19] = qHTS Assay for Modulators of Human Peripheral Myelin Protein 22 (PMP22) Expression/Activity (AID 1967; active = well fitted curve in the direction sought with a large enough effect in the signal ratio; the % refers to the signal ratio;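 also: 0% = untreated cells and 100% end not stated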)
How it was run: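 Readout is the corrected green/red luminescence ratio after 24 h compound exposure, normalised to untreated cells (0%). Engineered MSC80 mouse Schwann cells express green luciferase from the mouse Pmp22 promoter and red luciferase from EF-alpha as internal control.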

[20] = measured here: cell count channel max response
[21] = measured here: lipid channel max response

N[C@H](CO)C(=O)O
inactive: Potency [1] | outcome [2] | outcome [3] | Potency [4] | Potency [5] | Potency [6] | Potency [7] | Potency [8] | Potency [9]

Nc1ccc(C(=O)O)cc1
22.6%: max response [15, 21]
13.3%: max response [15, 20]
inactive: Potency [10] | Potency [11] | Potency [12] | Potency [13] | Potency [14] | activity change, negative = inhibition ([15]; at 57.5 µM (top of the series)) 6.97%

CC(=O)O[C@]1(C(C)=O)CC[C@H]2[C@@H]3C[C@H](C)C4=CC(=O)CC[C@]4(C)[C@H]3CC[C@@]21C
active: Potency [11] 39800 nM
inactive: Potency [14]

CN1CCC[C@@H]1c1cccnc1
inactive: outcome [16] | outcome [17]

CN=C(NC#N)Nc1ccc(C2=NNC(=O)CC2C)cc1 (configuration not stated)
inactive: activity change, negative = inhibition ([15]; at 57.5 µM (top of the series)) 2.25% | Potency [1] | outcome [2] | outcome [3] | Potency [5] | Potency [6] | Potency [7] | Potency [8] | Potency [9] | Potency [18]
17.1%: max response [15, 21]
14.7%: max response [15, 20]

Cc1c2oc3c(C)ccc(C(=O)N[C@@H]4C(=O)N[C@H](C(C)C)C(=O)N5CCC[C@H]5C(=O)N(C)CC(=O)N(C)[C@@H](C(C)C)C(=O)O[C@@H]4C)c3nc-2c(C(=O)N[C@@H]2C(=O)N[C@H](C(C)C)C(=O)N3CCC[C@H]3C(=O)N(C)CC(=O)N(C)[C@@H](C(C)C)C(=O)O[C@@H]2C)c(N)c1=O (I: T[dV]P[Sar][NMeV] / II: T[dV]P[Sar][NMeV]; ester I:1-I:C, II:1-II:C; linker I:N-II:N via Actinocin(9to1))
active: Potency [10] 6.3 nM | Potency [11] 12.6 nM | Potency [12] 4 nM | Potency [14] 7.9 nM

COc1cc(NS(C)(=O)=O)ccc1Nc1c2ccccc2nc2ccccc12
-18.7%: max response [15, 21]
inactive: outcome [16] | outcome [17] | activity change, negative = inhibition ([15]; at 57.5 µM (top of the series)) 0.361%
active: Potency [4] 1000 nM | Potency [5] 891 nM | Potency [6] 891 nM | Potency [7] 1410 nM | Potency [8] 2510 nM | Potency [9] 1000 nM | Potency [18] 1410 nM
-18.5%: max response [15, 20]

C=CCc1ccc(O)c(OC)c1
19.8% and 9.66%: max response [15, 20]
40.9% and 11.8%: max response [15, 21]
inactive: Potency [10] | Potency [11] | Potency [12] | Potency [13] | Potency [14] | activity change, negative = inhibition ([15]; at 57.5 µM (top of the series)) 13.1% and 1.99%

CCCCCCc1ccc(O)cc1O
inactive: Potency [10] | Potency [11] | Potency [12] | Potency [13] | Potency [14]

Oc1cc(O)c2c(c1)O[C@H](c1ccc(O)c(O)c1)[C@H](O)C2
inactive: outcome [16] | outcome [17] | activity change, negative = inhibition ([15]; at 25.7 µM (top of the series)) -1.15% and 0.397%
-4.1% and -15.5%: max response [15, 21]
-2.18% and -16.1%: max response [15, 20]

C=C(CC)C(=O)c1ccc(OCC(=O)O)c(Cl)c1Cl
active: Potency [11] 39800 nM | Potency [12] 39800 nM
inactive: Potency [14]

CN(C)/N=N/c1nc[nH]c1C(N)=O
19.3%: max response [15, 21]
10%: max response [15, 20]
inactive: Potency [10] | Potency [11] | Potency [12] | Potency [13] | Potency [14] | activity change, negative = inhibition ([15]; at 57.5 µM (top of the series)) 6.55%

CN1[C@@H]2CC[C@H]1CC(OC(=O)c1c[nH]c3ccccc13)C2 (some centres not stated)
inactive: outcome [16] | outcome [17]

COc1cccc2c1C(=O)c1c(O)c3c(c(O)c1C2=O)C[C@@](O)(C(C)=O)C[C@@H]3O[C@H]1C[C@H](N)[C@H](O)[C@H](C)O1
active: Potency [10] 501 nM | Potency [11] 100 nM | Potency [12] 126 nM | Potency [14] 794 nM

O=C1OC(c2ccc(O)cc2)(c2ccc(O)cc2)c2ccccc21
inactive: Potency [10] | Potency [11] | Potency [12] | Potency [13] | Potency [14]

CNCCC(Oc1ccccc1C)c1ccccc1 (configuration not stated)
inactive: activity change, negative = inhibition ([15]; at 57.5 µM (top of the series)) 2.16% | Potency [1] | outcome [2] | outcome [3] | Potency [7] | Potency [18]
23.2%: max response [15, 21]
active: Potency [4] 7940 nM
19.1%: max response [15, 20]

CC(C)(C)CC(C)(C)c1ccc(OCCOCC[N+](C)(C)Cc2ccccc2)cc1
active: Potency [10] 25100 nM | Potency [11] 15800 nM | Potency [12] 31600 nM | Potency [13] 31600 nM | Potency [14] 50100 nM

Oc1ccc(Cl)cc1Sc1cc(Cl)ccc1O
inactive: Potency [14]

O=C1CCC(c2ccc(-n3ccnc3)cc2)=NN1
inactive: outcome [16] | outcome [17] | Potency [1] | outcome [2] | outcome [3] | Potency [4] | Potency [5] | Potency [6] | Potency [7] | Potency [8] | Potency [9] | Potency [18] | outcome [19]
